Measured values: the supplement of paper PMC11732987, “Enantioselective OTUD7B fragment discovery through chemoproteomics screening and high-throughput optimisation” (Communications Chemistry, 2025)

Legend:
Experiment in all cases: log2 ratio of Biotin-Ahx-Ub-VS probe labelling (fragment/DMSO); higher = less target engagement (more negative = stronger competition), active = hit call of the paper (q ≤ 0.05, log2 ratio ≤ -1)
Details in all cases: compound concentration: 200 uM; treatment time: 3 h
USP42 = target: T1, USP42 (UniProt Q9H9J4)
T1 sequence (whole entry): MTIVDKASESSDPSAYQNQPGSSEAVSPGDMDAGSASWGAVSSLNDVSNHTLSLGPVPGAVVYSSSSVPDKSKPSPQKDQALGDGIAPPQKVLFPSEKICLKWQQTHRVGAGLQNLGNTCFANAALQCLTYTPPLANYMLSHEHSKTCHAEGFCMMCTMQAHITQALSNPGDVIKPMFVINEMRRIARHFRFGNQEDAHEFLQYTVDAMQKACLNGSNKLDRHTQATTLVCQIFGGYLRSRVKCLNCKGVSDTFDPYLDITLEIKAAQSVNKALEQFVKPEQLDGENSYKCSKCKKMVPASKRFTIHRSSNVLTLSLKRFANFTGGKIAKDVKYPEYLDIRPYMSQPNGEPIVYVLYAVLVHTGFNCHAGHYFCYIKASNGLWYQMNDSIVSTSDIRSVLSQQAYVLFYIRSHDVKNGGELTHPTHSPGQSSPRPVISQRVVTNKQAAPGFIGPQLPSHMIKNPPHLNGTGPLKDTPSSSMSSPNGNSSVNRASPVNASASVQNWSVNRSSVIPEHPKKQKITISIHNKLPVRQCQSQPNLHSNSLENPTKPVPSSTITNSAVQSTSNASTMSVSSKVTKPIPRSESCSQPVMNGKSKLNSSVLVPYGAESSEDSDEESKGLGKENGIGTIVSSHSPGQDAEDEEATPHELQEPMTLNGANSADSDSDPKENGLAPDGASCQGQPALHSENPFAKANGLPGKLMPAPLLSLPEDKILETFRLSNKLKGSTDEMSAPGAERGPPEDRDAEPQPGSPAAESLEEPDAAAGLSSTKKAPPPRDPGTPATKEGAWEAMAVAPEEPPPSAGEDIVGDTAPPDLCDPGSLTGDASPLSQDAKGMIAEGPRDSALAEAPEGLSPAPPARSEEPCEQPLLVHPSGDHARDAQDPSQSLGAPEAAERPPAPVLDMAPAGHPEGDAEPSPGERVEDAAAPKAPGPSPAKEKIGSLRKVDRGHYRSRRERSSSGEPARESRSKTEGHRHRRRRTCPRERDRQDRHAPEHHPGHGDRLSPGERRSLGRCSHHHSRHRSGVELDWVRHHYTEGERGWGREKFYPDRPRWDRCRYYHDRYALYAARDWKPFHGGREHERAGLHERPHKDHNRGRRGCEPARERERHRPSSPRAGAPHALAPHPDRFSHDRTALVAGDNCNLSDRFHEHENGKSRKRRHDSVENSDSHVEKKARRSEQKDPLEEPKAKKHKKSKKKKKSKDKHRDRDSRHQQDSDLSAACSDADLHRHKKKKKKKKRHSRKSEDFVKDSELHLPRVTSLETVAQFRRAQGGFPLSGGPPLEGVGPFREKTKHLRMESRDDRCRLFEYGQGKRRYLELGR
Summary of the method: (§1)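 Triplicate samples of HEK293T lysate, 495 µg each, received fragment at 200 µM or vehicle for 3 h, followed by Biotin-Ahx-Ub-VS (0.5 µM final) for 1 h. After NeutrAvidin enrichment of labelled DUBs and LysC/trypsin digestion, peptides were run by diaPASEF LC-MS/MS. The values are average log2 fragment/vehicle ratios from global-median-normalised Spectronaut label-free quantities, tested by unpaired t-test on proteins having ≥2 unique peptides.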

USP46 = USP46 (UniProt P62068)
Summary of the method: as §1

USP47 = target: T2, USP47 (UniProt Q96K76)
T2 sequence (whole entry): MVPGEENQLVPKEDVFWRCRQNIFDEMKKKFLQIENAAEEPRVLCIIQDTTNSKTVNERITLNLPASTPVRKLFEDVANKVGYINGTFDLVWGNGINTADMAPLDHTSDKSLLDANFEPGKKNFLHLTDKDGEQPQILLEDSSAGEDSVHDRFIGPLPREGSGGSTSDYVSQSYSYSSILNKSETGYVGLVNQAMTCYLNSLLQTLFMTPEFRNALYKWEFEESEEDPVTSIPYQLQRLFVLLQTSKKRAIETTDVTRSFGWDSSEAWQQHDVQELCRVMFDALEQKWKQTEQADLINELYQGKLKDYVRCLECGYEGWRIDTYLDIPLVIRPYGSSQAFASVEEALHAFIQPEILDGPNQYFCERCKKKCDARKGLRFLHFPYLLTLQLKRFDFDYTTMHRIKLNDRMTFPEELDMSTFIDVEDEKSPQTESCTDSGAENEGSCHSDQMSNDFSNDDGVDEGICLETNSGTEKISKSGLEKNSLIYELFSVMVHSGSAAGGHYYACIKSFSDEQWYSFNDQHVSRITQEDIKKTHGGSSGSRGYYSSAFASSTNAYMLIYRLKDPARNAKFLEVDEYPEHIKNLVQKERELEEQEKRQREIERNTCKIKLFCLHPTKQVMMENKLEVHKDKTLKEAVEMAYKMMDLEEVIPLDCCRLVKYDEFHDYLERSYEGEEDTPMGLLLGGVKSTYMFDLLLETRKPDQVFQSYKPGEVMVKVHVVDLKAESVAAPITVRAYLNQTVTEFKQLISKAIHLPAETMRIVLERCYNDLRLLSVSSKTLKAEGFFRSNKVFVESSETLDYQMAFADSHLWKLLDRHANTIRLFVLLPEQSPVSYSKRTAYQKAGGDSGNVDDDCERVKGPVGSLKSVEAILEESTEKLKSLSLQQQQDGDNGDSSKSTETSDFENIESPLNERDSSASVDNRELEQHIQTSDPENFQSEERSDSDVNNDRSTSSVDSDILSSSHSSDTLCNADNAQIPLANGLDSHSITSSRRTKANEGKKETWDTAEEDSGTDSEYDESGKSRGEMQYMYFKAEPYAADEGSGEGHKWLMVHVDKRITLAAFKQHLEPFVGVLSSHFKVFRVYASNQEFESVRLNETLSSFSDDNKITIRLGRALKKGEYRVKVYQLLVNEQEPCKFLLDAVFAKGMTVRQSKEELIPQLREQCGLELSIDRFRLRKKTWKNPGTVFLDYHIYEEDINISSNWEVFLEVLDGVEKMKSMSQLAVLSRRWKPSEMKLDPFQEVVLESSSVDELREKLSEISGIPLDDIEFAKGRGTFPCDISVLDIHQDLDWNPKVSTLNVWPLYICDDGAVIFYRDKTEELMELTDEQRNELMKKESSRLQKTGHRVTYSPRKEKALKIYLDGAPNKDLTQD
Summary of the method: as §1

USP48 = target: T3, USP48 (UniProt Q86UV5)
T3 sequence (whole entry): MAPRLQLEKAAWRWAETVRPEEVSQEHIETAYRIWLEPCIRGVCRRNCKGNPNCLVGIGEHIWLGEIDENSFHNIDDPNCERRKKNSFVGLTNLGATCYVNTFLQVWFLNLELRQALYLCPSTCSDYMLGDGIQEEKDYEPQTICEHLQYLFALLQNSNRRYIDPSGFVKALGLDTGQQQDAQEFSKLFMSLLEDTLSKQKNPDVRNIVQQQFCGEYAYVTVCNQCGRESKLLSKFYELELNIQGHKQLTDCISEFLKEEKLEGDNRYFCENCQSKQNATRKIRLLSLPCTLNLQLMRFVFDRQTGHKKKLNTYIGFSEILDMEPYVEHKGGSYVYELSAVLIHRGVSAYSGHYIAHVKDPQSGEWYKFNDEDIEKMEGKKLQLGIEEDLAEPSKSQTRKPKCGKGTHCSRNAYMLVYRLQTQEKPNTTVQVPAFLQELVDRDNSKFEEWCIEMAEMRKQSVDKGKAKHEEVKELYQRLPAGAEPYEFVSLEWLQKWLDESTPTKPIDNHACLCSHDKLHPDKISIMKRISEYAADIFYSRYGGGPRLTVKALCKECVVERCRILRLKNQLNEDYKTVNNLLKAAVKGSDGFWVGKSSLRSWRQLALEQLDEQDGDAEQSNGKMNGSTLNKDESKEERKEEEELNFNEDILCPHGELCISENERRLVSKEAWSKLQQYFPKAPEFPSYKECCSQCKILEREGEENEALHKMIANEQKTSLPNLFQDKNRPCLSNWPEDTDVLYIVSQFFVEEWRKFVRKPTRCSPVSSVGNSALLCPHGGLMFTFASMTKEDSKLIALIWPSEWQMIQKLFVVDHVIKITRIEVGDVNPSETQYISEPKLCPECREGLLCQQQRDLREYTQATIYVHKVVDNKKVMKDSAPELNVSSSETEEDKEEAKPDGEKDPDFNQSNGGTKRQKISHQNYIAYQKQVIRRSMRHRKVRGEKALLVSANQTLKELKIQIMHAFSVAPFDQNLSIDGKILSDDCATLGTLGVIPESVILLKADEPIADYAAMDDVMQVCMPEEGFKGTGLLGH
Summary of the method: as §1

USP5 = target: T4, USP5 (UniProt P45974)
T4 sequence (whole entry): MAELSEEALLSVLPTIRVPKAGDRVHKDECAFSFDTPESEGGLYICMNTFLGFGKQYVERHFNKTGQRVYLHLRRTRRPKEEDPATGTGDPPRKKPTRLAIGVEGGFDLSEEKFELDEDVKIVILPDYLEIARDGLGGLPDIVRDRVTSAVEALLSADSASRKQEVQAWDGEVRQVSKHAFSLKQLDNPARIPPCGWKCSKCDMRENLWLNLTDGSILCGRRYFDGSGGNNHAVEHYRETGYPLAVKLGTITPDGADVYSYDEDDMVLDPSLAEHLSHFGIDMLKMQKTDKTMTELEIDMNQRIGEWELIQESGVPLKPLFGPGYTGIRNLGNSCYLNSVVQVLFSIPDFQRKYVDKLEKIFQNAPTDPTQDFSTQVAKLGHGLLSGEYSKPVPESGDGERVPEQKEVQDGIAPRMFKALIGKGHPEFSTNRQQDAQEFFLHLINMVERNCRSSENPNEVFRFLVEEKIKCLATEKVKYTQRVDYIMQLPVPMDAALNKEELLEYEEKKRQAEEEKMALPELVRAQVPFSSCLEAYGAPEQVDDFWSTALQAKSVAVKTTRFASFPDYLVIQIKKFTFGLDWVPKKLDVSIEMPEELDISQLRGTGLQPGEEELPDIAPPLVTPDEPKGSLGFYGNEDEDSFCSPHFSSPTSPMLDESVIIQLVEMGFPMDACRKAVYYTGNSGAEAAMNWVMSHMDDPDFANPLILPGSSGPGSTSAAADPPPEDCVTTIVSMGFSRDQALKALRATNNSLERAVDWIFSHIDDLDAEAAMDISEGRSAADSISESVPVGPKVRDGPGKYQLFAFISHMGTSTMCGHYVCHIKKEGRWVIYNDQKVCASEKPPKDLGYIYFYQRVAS
Summary of the method: as §1

USP54 = USP54 (UniProt Q70EL1)
Summary of the method: as §1

USP7 = USP7 (UniProt Q93009)
Summary of the method: as §1

USP8 = target: T5, USP8 (UniProt P40818)
T5 sequence (whole entry): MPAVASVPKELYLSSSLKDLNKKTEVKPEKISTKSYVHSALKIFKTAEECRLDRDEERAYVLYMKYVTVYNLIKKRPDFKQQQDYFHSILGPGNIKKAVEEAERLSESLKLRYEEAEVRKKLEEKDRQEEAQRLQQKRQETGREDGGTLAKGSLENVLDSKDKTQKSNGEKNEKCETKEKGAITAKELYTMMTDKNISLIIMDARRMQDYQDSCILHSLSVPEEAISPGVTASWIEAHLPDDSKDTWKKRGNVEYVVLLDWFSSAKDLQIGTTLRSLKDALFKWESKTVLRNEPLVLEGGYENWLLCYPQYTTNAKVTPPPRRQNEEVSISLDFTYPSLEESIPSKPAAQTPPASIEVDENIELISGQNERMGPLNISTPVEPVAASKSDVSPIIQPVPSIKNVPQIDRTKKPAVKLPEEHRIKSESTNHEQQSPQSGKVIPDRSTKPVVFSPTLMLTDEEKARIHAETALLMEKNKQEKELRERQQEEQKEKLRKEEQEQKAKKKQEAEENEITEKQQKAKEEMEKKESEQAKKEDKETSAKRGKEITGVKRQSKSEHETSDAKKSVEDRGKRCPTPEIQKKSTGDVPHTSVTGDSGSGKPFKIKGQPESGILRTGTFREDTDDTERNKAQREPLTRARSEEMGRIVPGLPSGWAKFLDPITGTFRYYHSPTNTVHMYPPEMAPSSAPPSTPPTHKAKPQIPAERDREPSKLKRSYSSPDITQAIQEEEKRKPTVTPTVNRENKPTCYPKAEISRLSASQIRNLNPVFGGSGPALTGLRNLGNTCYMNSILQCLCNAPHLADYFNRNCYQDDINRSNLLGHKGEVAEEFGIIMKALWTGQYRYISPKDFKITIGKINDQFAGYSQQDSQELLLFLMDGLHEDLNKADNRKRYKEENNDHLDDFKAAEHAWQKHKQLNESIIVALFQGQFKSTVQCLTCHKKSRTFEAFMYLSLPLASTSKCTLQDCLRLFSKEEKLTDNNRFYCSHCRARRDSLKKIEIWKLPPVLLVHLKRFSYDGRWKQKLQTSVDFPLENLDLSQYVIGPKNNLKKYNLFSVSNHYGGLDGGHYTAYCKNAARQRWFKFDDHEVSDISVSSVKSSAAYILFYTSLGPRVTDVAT
Summary of the method: as §1

USP9X = USP9X (UniProt Q93008)
Summary of the method: as §1

UniProt O00487 = target: UniProt O00487
Summary of the method: as §1

Measured: log2 ratio of Biotin-Ahx-Ub-VS probe labelling

Sequence of UniProt O00487 (O00487 whole entry): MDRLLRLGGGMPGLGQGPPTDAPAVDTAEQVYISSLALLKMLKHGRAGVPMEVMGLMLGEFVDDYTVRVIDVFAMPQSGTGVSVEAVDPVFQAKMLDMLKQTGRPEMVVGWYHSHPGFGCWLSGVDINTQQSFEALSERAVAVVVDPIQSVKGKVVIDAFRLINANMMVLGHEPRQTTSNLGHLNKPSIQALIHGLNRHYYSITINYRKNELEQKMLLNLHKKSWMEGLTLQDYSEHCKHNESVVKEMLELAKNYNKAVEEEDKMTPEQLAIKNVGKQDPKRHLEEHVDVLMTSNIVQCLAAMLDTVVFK
Sequence of USP7 (Q93009 whole entry, looked up): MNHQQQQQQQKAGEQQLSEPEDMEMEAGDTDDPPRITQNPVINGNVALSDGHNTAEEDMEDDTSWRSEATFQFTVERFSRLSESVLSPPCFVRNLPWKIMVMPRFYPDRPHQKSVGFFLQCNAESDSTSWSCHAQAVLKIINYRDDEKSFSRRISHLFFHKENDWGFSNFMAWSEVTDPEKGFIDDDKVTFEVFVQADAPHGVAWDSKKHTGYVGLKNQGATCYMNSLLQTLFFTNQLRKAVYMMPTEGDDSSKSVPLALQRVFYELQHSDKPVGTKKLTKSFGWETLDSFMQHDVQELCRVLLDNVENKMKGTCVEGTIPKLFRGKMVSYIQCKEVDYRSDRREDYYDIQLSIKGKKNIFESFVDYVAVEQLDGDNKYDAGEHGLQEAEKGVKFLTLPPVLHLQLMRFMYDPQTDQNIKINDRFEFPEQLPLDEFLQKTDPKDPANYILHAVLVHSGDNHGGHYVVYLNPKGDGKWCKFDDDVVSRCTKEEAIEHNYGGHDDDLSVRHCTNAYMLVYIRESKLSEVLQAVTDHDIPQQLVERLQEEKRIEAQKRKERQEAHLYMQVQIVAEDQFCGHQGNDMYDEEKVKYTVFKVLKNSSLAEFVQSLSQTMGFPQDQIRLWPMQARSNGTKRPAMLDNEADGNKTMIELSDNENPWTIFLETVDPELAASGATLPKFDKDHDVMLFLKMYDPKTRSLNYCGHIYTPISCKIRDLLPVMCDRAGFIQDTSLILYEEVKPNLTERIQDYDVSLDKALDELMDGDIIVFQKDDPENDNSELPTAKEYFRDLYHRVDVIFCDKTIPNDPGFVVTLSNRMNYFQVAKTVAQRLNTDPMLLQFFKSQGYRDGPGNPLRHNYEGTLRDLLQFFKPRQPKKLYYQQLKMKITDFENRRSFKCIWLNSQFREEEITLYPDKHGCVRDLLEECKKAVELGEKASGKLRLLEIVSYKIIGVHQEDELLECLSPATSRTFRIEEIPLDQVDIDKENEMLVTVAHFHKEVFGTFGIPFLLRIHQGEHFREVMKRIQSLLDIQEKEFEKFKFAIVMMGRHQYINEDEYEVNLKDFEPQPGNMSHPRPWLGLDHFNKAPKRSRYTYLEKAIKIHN
Sequence of USP46 (P62068 whole entry): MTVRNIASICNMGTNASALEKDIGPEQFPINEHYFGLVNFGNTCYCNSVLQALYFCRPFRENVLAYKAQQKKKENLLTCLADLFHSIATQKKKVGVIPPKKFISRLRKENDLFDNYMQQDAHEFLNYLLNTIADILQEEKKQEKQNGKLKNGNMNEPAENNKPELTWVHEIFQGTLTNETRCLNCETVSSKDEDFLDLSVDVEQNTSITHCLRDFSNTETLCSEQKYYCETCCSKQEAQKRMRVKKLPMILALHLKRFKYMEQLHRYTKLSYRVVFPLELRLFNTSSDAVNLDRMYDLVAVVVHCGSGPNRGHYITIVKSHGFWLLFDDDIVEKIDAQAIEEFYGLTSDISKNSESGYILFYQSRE
Sequence of USP54 (Q70EL1 whole entry): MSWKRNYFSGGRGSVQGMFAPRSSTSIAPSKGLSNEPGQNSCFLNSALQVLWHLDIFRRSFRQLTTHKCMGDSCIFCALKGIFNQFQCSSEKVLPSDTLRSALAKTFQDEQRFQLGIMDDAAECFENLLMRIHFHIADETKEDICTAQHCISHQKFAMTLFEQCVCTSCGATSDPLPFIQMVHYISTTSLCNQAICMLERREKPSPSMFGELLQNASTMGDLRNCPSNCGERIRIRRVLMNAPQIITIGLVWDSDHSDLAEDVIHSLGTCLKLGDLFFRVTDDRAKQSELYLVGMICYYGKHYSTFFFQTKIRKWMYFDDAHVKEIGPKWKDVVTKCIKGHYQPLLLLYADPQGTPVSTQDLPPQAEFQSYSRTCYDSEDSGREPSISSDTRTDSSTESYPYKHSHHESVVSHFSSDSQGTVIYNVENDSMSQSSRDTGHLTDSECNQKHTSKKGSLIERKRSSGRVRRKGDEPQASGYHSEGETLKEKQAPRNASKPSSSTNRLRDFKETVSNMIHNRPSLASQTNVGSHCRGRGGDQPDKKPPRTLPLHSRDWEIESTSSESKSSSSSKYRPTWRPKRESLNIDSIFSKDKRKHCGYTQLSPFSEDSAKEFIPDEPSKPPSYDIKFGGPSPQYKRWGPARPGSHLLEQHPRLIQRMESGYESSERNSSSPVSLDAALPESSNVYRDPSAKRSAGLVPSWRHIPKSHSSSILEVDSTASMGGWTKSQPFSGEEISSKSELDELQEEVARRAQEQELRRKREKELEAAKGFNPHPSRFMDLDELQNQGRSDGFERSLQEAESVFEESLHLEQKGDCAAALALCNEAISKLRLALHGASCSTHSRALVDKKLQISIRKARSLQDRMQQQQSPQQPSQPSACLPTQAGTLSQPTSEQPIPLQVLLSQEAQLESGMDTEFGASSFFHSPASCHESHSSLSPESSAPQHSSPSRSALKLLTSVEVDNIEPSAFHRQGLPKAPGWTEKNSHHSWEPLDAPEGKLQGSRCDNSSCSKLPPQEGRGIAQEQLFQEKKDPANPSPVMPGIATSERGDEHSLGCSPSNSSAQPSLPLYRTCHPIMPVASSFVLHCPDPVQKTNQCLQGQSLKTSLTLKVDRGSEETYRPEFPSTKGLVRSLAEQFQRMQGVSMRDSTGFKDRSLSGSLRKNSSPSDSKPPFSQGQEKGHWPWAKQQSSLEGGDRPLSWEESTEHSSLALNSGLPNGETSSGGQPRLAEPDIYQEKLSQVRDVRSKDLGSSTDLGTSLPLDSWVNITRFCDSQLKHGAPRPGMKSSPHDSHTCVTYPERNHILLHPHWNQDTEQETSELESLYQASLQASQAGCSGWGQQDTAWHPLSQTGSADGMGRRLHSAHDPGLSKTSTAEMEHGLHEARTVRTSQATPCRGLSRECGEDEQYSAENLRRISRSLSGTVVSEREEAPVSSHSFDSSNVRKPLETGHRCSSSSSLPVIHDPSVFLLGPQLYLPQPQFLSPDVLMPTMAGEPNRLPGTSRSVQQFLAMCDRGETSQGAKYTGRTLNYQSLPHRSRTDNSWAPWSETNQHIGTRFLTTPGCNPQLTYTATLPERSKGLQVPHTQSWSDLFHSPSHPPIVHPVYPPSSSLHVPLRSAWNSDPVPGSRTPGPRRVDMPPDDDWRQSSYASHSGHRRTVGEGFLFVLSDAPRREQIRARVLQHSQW

Cl.Cn1ncc2c1CC(NC(=O)CCl)CC2 (stereo not given)
inactive: USP42 0.421 | USP46 0.116 | USP47 0.118 | USP48 0.191 | USP5 0.0298 | USP54 -0.146 | USP7 -0.063 | USP8 -0.0427 | USP9X -0.0203 | UniProt O00487 -0.0601
